Measured values published in PubChem BioAssay (NCI).
This is part of a sample that, as a whole, favours compounds with a hit. Of some 83,000 tested, about 20% had one in any assay.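 Single-dose data. Exposure time 48 hours. Values below 10 considered active.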 Activity calls are given as the source filed them.

What follows are compounds tested on NCI/ADR-RES ovarian (assay: NCI-60 one-dose screen, 48 h (100 = growth as untreated, 0 = no growth, -100 = all killed)). Settings: 10 µM unless noted.
Procedure: Growth inhibition of the NCI/ADR-RES human […] tumor cell line is measured as a screen for anti-cancer activity. Cells are grown in 96 well plates and exposed to the test compound for 48 hours. Compounds are tested at a single concentration, which is 10^-5 M for most compounds. The reported endpoint is percent growth (GI% or GIPRCNT), where numbers from 0 - 100% represent growth inhibition, and numbers from -100% - 0 represent cell death. For example, a value of 40 represents 60% growth inhibition. A value of 0 means no net growth occurred over the course of the experiment. A value of -40 indicates 40% of cells at the beginning of the experiment died by the end of the experiment. A value of -100 means all cells are dead at the end of the experiment.
NCI-60 Human Tumor Cell Lines Screen was performed using the standard one-dose NCI protocol, which is described in more detail at https://dtp.cancer.gov/discovery_development/nci-60/default.htm.
Compounds with GIPRCNT values below 10 were considered active. Activity score was based on GIPRCNT using the following formula: […]
Score is 0 for GIPRCNT values of 100 or above, 50 for GIPRCNT values of 0, and 100 for GIPRCNT values of -100.

Row | Compound | growth
1 | CCCCCCCC/C=C/CCCCCCCC1=NC(C)(C)CN1CCO | 77.3% (inactive)
2 | Cc1cc(N2CCOCC2)nc(N2CCOCC2)n1 | 96.3% (inactive)
3 | Cc1nn(-c2ccccc2)c2nc(Cl)c(/C=C/C(=O)c3ccccc3)c(-c3ccccc3)c12 | 105% (inactive)
4 | CCCCC1Nc2nc(SC)n(C)c(=O)c2CN(Cc2ccccc2)C1=O (stereo not given) | 89.7% (inactive)
5 | Cc1cc(C(=O)O)c(C)cc1C(=O)O | 105% (inactive)
6 | c1ccc2c(c1)[nH]c1c2cc[n+]2cc3c(cc12)CCCC3 | 97.7% (inactive)
7 | CCOC(Cc1c(N)[nH]c(=S)[nH]c1=O)OCC | 102% (inactive)
8 | NC(=O)c1ccccc1NC(=O)c1ccccc1Cl | 115% (inactive)
9 | O=[P@@]1(c2ccccc2)O[C@H](COCc2ccccc2)[C@@H](OCc2ccccc2)[C@H](OCc2ccccc2)[C@H]1NCc1ccccc1 | 12.5% (inactive)
10 | CN1CCN(CC(=O)Nc2nc3c(s2)Nc2cc(Cl)c(Cl)cc2NC3=O)CC1 | 109% (inactive)
11 | c1cnc2n[nH]c(Nc3ncnc4c3sc3ncccc34)c2c1 | 104% (inactive)
12 | Cc1ccc(NC(=O)Nc2ccc(-c3cccnc3)cc2N2CCC(CO)CC2)cc1 | 40% (inactive)
13 | COc1ccc(-c2c3c(nn2-c2ccc(N)cc2)CCc2cnoc2-3)cc1OC | 77.6% (inactive)
14 | COc1ccc2c(c1)C(=O)/C(=C/c1cccc(OCC(=O)c3ccccc3)c1)CC2 | 80.7% (inactive)
15 | C[N+]1(CCC[N+]2(C)C[C@@H]3[C@H](C2)[C@@H]2C=C[C@H]3C2)CCOCC1 (stereo not given in full) | 107% (inactive)
16 | O=C(CCc1nnc(Cn2ccnc2)o1)c1nc2ccccc2[nH]1 | 99.8% (inactive)
17 | Clc1ccc2nc(Cl)c3ccccc3c2c1 | 74.8% (inactive)
18 | COc1ccc(-n2nnc(C(=O)O)c2-c2cc(OC)c(OC)c(OC)c2)cc1 | 109% (inactive)
19 | COC1=CC(c2ccc[nH]2)=N/C1=C\c1[nH]c(C)c(C(=O)CCC(=O)Oc2ccc3c(c2)CCC2C3CC[C@]3(C)C(=O)CC[C@@H]23)c1C (stereo not given in full) | 82.3% (inactive)
20 | CCCCSc1cc(C)nc(N)n1 | 95% (inactive)

Row | Compound | growth
21 | c1ccc(-c2nnc(Nc3nnc(-c4ccccc4)s3)s2)cc1 | 118% (inactive)
22 | CC/C(=C\c1ccc(N(C)C)cc1)c1ccncc1 | 8.26% (active)
23 | CC(=O)O[C@H]1C(=O)[C@@]2(C)C([C@H](OC(=O)c3ccccc3)[C@]3(O)C[C@H](OC(=O)[C@H](O)[C@@H](NC(=O)c4ccccc4)c4ccccc4)C(C)=C1C3(C)C)[C@]1(OC(C)=O)CO[C@@H]1C[C@@H]2O (stereo not given in full) | 43.9% (inactive)
24 | CC(O)c1nc2c(c(=O)n(C)c(=O)n2C)n1C (stereo not given) | 113% (inactive)
25 | CC[C@]1(O)CC2CN(CCc3c([nH]c4ccccc34)[C@@](C(=O)OC)(c3cc4c(cc3OC)N(C)[C@H]3[C@@](O)(C(=O)OC)[C@H](OC(C)=O)[C@]5(CC)C=CCN6CC[C@]43[C@@H]65)C2)C1 (stereo not given in full) | -17.4% (active)
26 | Oc1ccccc1C=Nc1ccccc1N=Cc1ccccc1O.[Cu+2] | 20.2% (inactive)
27 | O=C(/C(=N/O)S(=O)(=O)c1ccccc1)c1cccs1 | 97.3% (inactive)
28 | CCCCn1c(Cc2ccc(Cl)cc2)nc2cc(OC)c(OC)cc2c1=O | 75.7% (inactive)
29 | O=C(Nc1cccc([N+](=O)[O-])c1)c1cccc(C(=O)Nc2cccc([N+](=O)[O-])c2)c1 | 62.2% (inactive)
30 | O=C(/C=C/c1ccccc1Cl)c1ccc(O)cc1 | 97% (inactive)
31 | COc1cc(OC)c2sc(-c3ccc(-n4cncc4-c4ccc(N)cc4)cc3)nc2c1 | 68.9% (inactive)
32 | COc1cccc(/C=C2\COc3ccc(O)c(O)c3C2=O)c1OC | 16.9% (inactive)
33 | Clc1ncn[nH]1 | 106% (inactive)
34 | COc1cc(C2CC(=O)Nc3c2cc(Br)c2ccccc32)cc(Br)c1OC (stereo not given) | 6.65% (active)
35 | Oc1ccc(Cc2ccc(O)c(C3CC(c4ccc(Cl)cc4)=NN3)c2)cc1C1CC(c2ccc(Cl)cc2)=NN1 (stereo not given) | 4.68% (active)
36 | O=C1CN(CO)C(=O)CN1CO | 103% (inactive)
37 | COc1ccc(-c2nnc(COc3ccc(NC(=O)Nc4cc(C(F)(F)F)cc(C(F)(F)F)c4)cc3F)o2)cc1 | 10.6% (inactive)
38 | O=C1NCC(Nc2ccc(Br)cc2Cl)C(=O)N1 (stereo not given) | 107% (inactive)
39 | COc1ccc(-c2noc(N)c2-c2cc(OC)c3c(c2)OCO3)cc1 | 9.7% (active)
40 | O=C1C2C3C=CC(O3)C2C(=O)N1Nc1ccccc1 (stereo not given) | 105% (inactive)
